The inhibition is the drop in the measured response relative to a control, in per cent.

The whole screen tested about 220,000 compounds, of which about 8,200 (3.7%) were called active. This is one part of a sample in which actives are shown more often than they occur.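 The calls were made as follows: active = compounds that reduced the stress-induced luciferase reporter signal by more than about 70% of percent inhibition (limit read from the data); inactive = the rest.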

The assay in a line: inhibitors of CHOP promoter induction, primary screen, cell-based, unfolded protein response, luciferase reporter (AID 2732).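 Also: 0% = tunicamycin plus vehicle and 100% = wells without tunicamycin.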 The settings on record: CHO-K1 CHOP-promoter luciferase, tunicamycin-induced, 15-18 h; at 10 µM; stronger effect = higher value. Background: Reporter assays use an easily measured gene product as a stand-in for the process of interest.
`O=S(=O)(c1ccc(NC(=S)NN=C(C2CC2)C2CC2)cc1)N1CCOCC1`: the inhibition was -4.48% (inactive).
In the case of `CCOc1ccc(NS(=O)(=O)c2ccc(C)c(C(N)=O)c2)cc1`, the inhibition is 16.6% (inactive).
For the molecule `CC(NC(=O)C(C)(C)C)C(c1cccs1)N1CCN(Cc2ccccc2)CC1` (stereo not drawn), the inhibition is -20.7% (inactive).
The figure for `CCn1c(SCC(=O)Nc2ccccc2F)nc2c(c1=O)SC(C)C2` (stereo not drawn) is -15.6% (inactive).
Take `CCN(CC)S(=O)(=O)c1ccc2nc(COC(=O)c3n[nH]c4ccccc34)[nH]c2c1`: the inhibition is 104% (active).
`Cc1ccc(NNC(=O)C2CCC2)cc1C`: the inhibition is 6.66% (inactive).
With `CCn1c(=O)c(=O)n(CC)c2cc(S(=O)(=O)N3CCc4ccccc43)ccc21`, the inhibition is 35% (inactive).
Take `CCOC(=O)/C(=C\c1ccc([N+](=O)[O-])cc1)C(=O)c1cc(C(C)=O)c(Nc2ccccc2)s1`: the inhibition is 112% (active).
In the case of `O=C(O)c1ccccc1OCc1ccccc1Cl`, the inhibition is -5.39% (inactive).
As for `CCNS(=O)(=O)c1ccc(NC(=O)Nc2cccc(C(F)(F)F)c2)cc1`, the inhibition is 87.4% (active).
For `O=C(CC(c1ccccc1)c1cc(Cl)ccc1O)NCCN1CCOCC1` (stereo not drawn), the inhibition was -2.25% (inactive).
As for `O=C(CN1CCOCC1)N/N=C/c1ccc(-c2ccc(Br)cc2)o1`, the inhibition was 32.5% (inactive).
Next, `Cc1ccsc1/C=N/NC(=O)Cc1cc(=O)[nH][nH]1`: 10.3% (inactive); `CCOC(=O)CSc1ccccn1`: -0.03% (inactive).
On to `Nc1nc(Sc2ncccc2[N+](=O)[O-])n[nH]1`, for which the inhibition is -14.3% (inactive).
Regarding `COc1cc(C=O)c(Br)cc1OCC(=O)NCc1ccccc1`, the inhibition is 18% (inactive).
The figure for `CCN(CC)CC(=O)c1c[nH]c2ccc(OC)cc12` is -4.19% (inactive).
Turning to `CCC(C)NC(=O)CN(C1CCCCC1)S(C)(=O)=O` (stereo not drawn), the inhibition is 5.15% (inactive).
The figure for `Cc1cccc(-n2c(N)c(C(=O)N3CCN(C)CC3)sc2=S)c1` is -3.45% (inactive); for `Cc1ccc(C(=O)NNC2=Nc3cc([N+](=O)[O-])ccc3OC2)cc1` it is -15.9% (inactive); for `O=C(Cc1csc(Nc2nc(=S)[nH]c3ccccc23)n1)NCCCN1CCN(c2cccc(Cl)c2)CC1` it is 79.8% (active).
In the case of `CCOC(=O)Nc1ccc(NC(=O)OCC)cc1`, the inhibition is 26.9% (inactive).
Take `Cc1ccc(Oc2nc(-c3ccccn3)nc3ccccc23)cc1`: the inhibition was -40.5% (inactive).
Regarding `Cn1c2ccccc2c2cc(/C=C(\NC(=O)c3ccccc3)C(=O)NCC(=O)O)ccc21`, the inhibition was -15.8% (inactive).
For `Cc1ccc(S(=O)(=O)N(C)CC(=O)OCC(=O)Nc2ccccc2)cc1`, the inhibition is -0.65% (inactive).
For the molecule `O=C(C[n+]1ccc2c(c1)nnn2-c1ccccc1)c1ccc(Cl)cc1`, the inhibition is 34.6% (inactive).
For the molecule `O=C(N/N=C/C=C/c1ccccc1)C1CC1(c1ccccc1)c1ccccc1` (stereo not drawn), the inhibition was 82.4% (active).
`COc1ccccc1/C=C/C=N/NC(=O)CN1CCN(Cc2ccccc2)CC1`: the inhibition is 24.4% (inactive).
Take `CCOc1c(Cl)cc(/C=N/O)cc1OC`: the inhibition is 10.4% (inactive).
As for `CCOc1ccc(Nc2nc(Cl)nc(N3CCN(c4ccc(OC)cc4)CC3)n2)cc1`, the inhibition was 72.4% (active).
Next, `Cc1ccc2nc(Nc3ncc4c(n3)CC(C)(C)CC4=O)nc(C)c2c1`: 7.17% (inactive); `O=C(CCCN1C(=O)/C(=C\c2ccccc2)SC1=S)Nc1ccccc1O`: 27% (inactive); `CC(C)(C)C(=O)Cn1c(NCCO)nc2ccccc21`: 9.85% (inactive).
Consider `CC1=NN(C(=O)c2ccccc2Br)C(O)(c2cccnc2)C1` (stereo not drawn), for which the inhibition is -24.4% (inactive).
The figure for `COC(=O)NC1(C(F)(F)F)NC(=O)N(C2CCCCC2)C1=O` (stereo not drawn) is 2.29% (inactive); for `CCOC(=O)c1c(N)nn(C(=O)c2ccccc2)c1-c1ccccc1` it is 72.5% (active).
For the molecule `O=C(c1ccccc1)c1ccc2nc(N3CCCCC3)c3nncn3c2c1`, the inhibition is 19.1% (inactive).
On to `CCCCCCCCn1c2c(c(=N)c3c1CCC3)CCCC2`, for which the inhibition is 75.5% (active).
For `O=C(O)c1cccc(NC(=O)c2cc(-c3cccc(Cl)c3)nc3ccccc23)c1`, the inhibition is -25% (inactive).
For `Cc1cc(N2CCN(c3ccc(F)cc3)CC2)n2ncnc2n1`, the inhibition was 1.35% (inactive).
Take `CNCC(O)c1ccc(O)c(O)c1` (stereo not drawn): the inhibition was -0.79% (inactive).
For the molecule `COc1cc(/C=N/NC(=O)Nc2ccccc2)ccc1OCCOc1ccccc1C`, the inhibition is 104% (active).
Regarding `O=[N+]([O-])c1c(NCCO)cc(Sc2nc3ccccc3s2)c2nonc12`, the inhibition is 108% (active).
The figure for `Cc1cc(=O)[nH]c(SCC(=O)Nc2ccc(Br)cc2)n1` is 28.6% (inactive).
For `CCCN(CCC)CC(O)COc1ccccc1C(=O)Nc1ccccc1` (stereo not drawn), the inhibition is 16.4% (inactive).
Take `Cc1ccccc1NC(=O)CN1C(=O)N/C(=C\c2cccn2-c2cccc(C(=O)O)c2)C1=O`: the inhibition was 1.36% (inactive).
The figure for `O=C(Nc1ccccc1)/C(=C/c1ccc([N+](=O)[O-])cc1)NC(=O)c1ccccc1` is 51.8% (inactive).
For the molecule `CCCCNc1nc2c(c(=O)n(C)c(=O)n2C)n1Cc1cccc(OC)c1`, the inhibition is 17.1% (inactive).
With `CCN(c1ccc(NC(=O)COC(=O)CCc2nc3ccccc3n2-c2ccccc2)cc1)C(C)C`, the inhibition was 79% (active).
As to `C[n+]1ccccc1C1CCCC/C1=N\Nc1ccc([N+](=O)[O-])cc1[N+](=O)[O-]` (stereo not drawn), the inhibition was 8.15% (inactive).
Turning to `CC1CC(C)(C)n2c(O)c(N=NC(N)=S)c3cccc1c32` (stereo not drawn), the inhibition is 21.3% (inactive).
Regarding `Cc1ccc(-n2[nH]c(C)c(/C=N/NC(=O)c3cccc([N+](=O)[O-])c3)c2=O)cc1C`, the inhibition was 85.8% (active).
In the case of `O=C(Nc1ccccc1C(F)(F)F)N1CCCC1c1cccnc1` (stereo not drawn), the inhibition was 4.33% (inactive).
As for `COc1ccc(C(CCN(Cc2ccc(OC)c(OC)c2)C(=O)CCl)c2ccccc2)cc1` (stereo not drawn), the inhibition is 106% (active).
As for `CC(=O)Nc1ccc(/C(C)=N/NC(=O)CN(c2ccccc2Br)S(C)(=O)=O)cc1`, the inhibition is 91.8% (active).
As to `CCOc1ccc(S(=O)(=O)n2ccnc2)c2ccccc12`, the inhibition is 4.14% (inactive).
On to `COc1ccc(Cl)cc1S(=O)(=O)N1CCC(O)(c2ccc(Cl)cc2)CC1`, for which the inhibition was 19.7% (inactive).
Turning to `C=CCNC(=O)CSc1nc2scc(-c3ccco3)c2c(=O)n1CC=C`, the inhibition was -19.4% (inactive).
The figure for `O=C(/C=C/c1ccc(Cl)c([N+](=O)[O-])c1)c1ccc(O)cc1` is -208% (inactive).
Next, `COC(=O)c1scc(S(=O)(=O)C(C)(C)C)c1-n1cccc1`: 6.86% (inactive); `CN(C)C(=O)c1nc2ccc(Cl)cn2c1CNCc1cccc(OC(F)(F)F)c1`: -1.69% (inactive); `Cc1ccc(/C=N/NC(=O)CN2CCN(Cc3ccccc3)CC2)s1`: 13.5% (inactive).
As to `COc1cccc(CN(C)CC(=O)Nc2sc3c(c2C#N)CCC3)c1`, the inhibition is 3.74% (inactive).
On to `O=C1CC(Cc2ccc(Cl)cc2)C(=O)N1c1cc(Cl)ccn1` (stereo not drawn), for which the inhibition was 7.86% (inactive).
Regarding `COc1ccc(COC(=O)c2n[nH]c3ccccc23)cc1F`, the inhibition is 97.2% (active).
Consider `O=C(Nc1ccc(Cl)cn1)Nc1cccs1`, for which the inhibition was 38.9% (inactive).
Next, `Cc1nc(C(=O)NCc2ccccc2)sc1C1(C)CC(c2cccnc2)=NO1` (stereo not drawn): 22.9% (inactive); `O=C(CN1CCN(Cc2ccccc2)CC1)NC(c1ccccc1)c1ccccc1`: -8.53% (inactive).

(Values after PubChem BioAssay AID2732 (Emory University Molecular Libraries Screening Center, 2010).)
